Assay results as given in PubChem BioAssay (EPA / NIEHS).
Active and inactive are the calls of the source. The calls were made as follows: active = hit-call score of the fitted dose curve at least 0.9, where 1 is the maximum; inactive = score below 0.9.

Key:
[1] = CEETOX_H295R_PROG: CeeTox H295R High-throughput Steroidogenesis Assay for Progesterone (PROG) (AID 2283442); conditions: actives raise or lower the signal;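 as to AC50: human H295R adrenal cells primed with 10 µM forskolin before dosing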
Method in brief: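 Progesterone secreted by human H295R cells was measured by LC-MS/MS following 48 h chemical exposure at 0.1% DMSO, preceded by 48 h forskolin (10 uM) stimulation. Same-well MTT viability; cytotoxic concentrations diluted 10- or 100-fold and retested.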

[2] = read-out: Tumor necrosis factor receptor superfamily member 6 (Homo sapiens) (UniProt P25445); assay: LTEA_HepaRG_FAS: Life Technologies and Expression Analysis (LTEA) Assay for Fas cell surface death receptor (FAS) using HepaRG (AID 2283447); conditions: mRNA level, 48 h; actives raise or lower the signal
Method in brief: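 Differentiated HepaRG cells in serum-free induction medium were exposed 48 h to 8 half-log concentrations up to 100 uM in 0.5% DMSO, in duplicate. FAS mRNA was measured by qRT-PCR normalised to ACTB, GAPDH and POLR2A; bidirectional fit versus DMSO.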

[3] = read-out: Fatty acid synthase (Homo sapiens) (UniProt P49327); assay: LTEA_HepaRG_FASN: Life Technologies and Expression Analysis (LTEA) Assay for Fatty Acid Synthase (FASN) using HepaRG (AID 2283448); conditions: mRNA level, 48 h; actives raise or lower the signal
Method in brief: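 Differentiated human HepaRG cells were exposed for 48 h in serum-free induction medium to eight half-log concentrations up to 100 uM in 0.5% DMSO, in duplicate. FASN mRNA was quantified by TaqMan qRT-PCR, normalized to ACTB/GAPDH/POLR2A, and fitted bidirectionally against DMSO.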

[4] = read-out: Cyclin D2 (CCND2), CCND2 (gene 894); assay: LTEA_HepaRG_CCND2: Life Technologies and Expression Analysis (LTEA) Assay for Cyclin D2 (CCND2) using HepaRG (AID 2283449); conditions: mRNA level, 48 h; actives raise or lower the signal;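 also: CCND2 transcript measured by TaqMan qRT-PCR and normalised to three housekeeping genes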
Method in brief: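 Chemicals in 0.5% DMSO, eight half-log concentrations from 100 uM top, were applied in duplicate for 48 h to human HepaRG cells in serum-free induction medium. CCND2 mRNA by TaqMan qRT-PCR, normalised to ACTB/GAPDH/POLR2A; bidirectional fit versus DMSO.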

[5] = read-out: Cyclin Dependent Kinase Inhibitor 1A (CDKN1A), CDKN1A (gene 1026); assay: LTEA_HepaRG_CDKN1A: Life Technologies and Expression Analysis (LTEA) Assay for Cyclin Dependent Kinase Inhibitor 1A (CDKN1A) using HepaRG (AID 2283450); conditions: mRNA level, 48 h; actives raise or lower the signal
Method in brief: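 Expression quantified by Fluidigm qRT-PCR with ACTB, GAPDH and POLR2A normalization, fitted bidirectionally against 0.5% DMSO. Cells: HepaRG, plated 48 h then treated 48 h in serum-free induction medium, top concentration 100 uM with half-log dilutions.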

[6] = read-out: Cyclin D1 (CCND1), CCND1 (gene 595); assay: LTEA_HepaRG_CCND1: Life Technologies and Expression Analysis (LTEA) Assay for Cyclin D1 (CCND1) using HepaRG (AID 2283451); conditions: mRNA level, 48 h; actives raise or lower the signal;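 as to AC50: TaqMan qRT-PCR transcript level normalised to ACTB GAPDH and POLR2A housekeeping genes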
Method in brief: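 Expression of CCND1 was quantified by qRT-PCR on Fluidigm arrays using ACTB, GAPDH and POLR2A as reference genes. HepaRG cultures, plated 48 h beforehand, were dosed for 48 h at up to 100 uM (half-log, 8 points) in 0.5% DMSO.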

[7] = read-out: catalase (CAT), CAT (gene 847); assay: LTEA_HepaRG_CAT: Life Technologies and Expression Analysis (LTEA) Assay for catalase (CAT) using HepaRG (AID 2283452); conditions: mRNA level, 48 h; actives raise or lower the signal;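 as to AC50: TaqMan qRT-PCR signal normalized to ACTB GAPDH and POLR2A housekeeping genes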
Method in brief: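 HepaRG cells in serum-free induction medium, 0.5% DMSO vehicle, exposed 48 h in duplicate over 8 half-log concentrations from 100 uM. CAT mRNA measured by qRT-PCR, normalized to ACTB, GAPDH, POLR2A; bidirectional fit versus DMSO.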

[8] = read-out: flavin-containing dimethylaniline monooxygenases 3 (FMO3), FMO3 (gene 2328); assay: LTEA_HepaRG_FMO3: Life Technologies and Expression Analysis (LTEA) Assay for flavin-containing dimethylaniline monooxygenases 3 (FMO3) using HepaRG (AID 2283453); conditions: mRNA level, 48 h; actives raise or lower the signal
Method in brief: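 HepaRG, 48 h exposure, 8-pt half-log series from 100 uM, 0.5% DMSO vehicle, duplicates; FMO3 transcript by Fluidigm TaqMan qRT-PCR, housekeeping-normalized; gain/loss fit vs DMSO.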

[9] = read-out: Cytochrome P450 (CYP1A1), CYP1A1 (gene 1543); assay: LTEA_HepaRG_CYP1A1: Life Technologies and Expression Analysis (LTEA) Assay for Cytochrome P450 (CYP1A1) using HepaRG (AID 2283454); conditions: mRNA level, 48 h; actives raise or lower the signal
Method in brief: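 CYP1A1 transcript levels measured by Fluidigm qRT-PCR against three housekeeping genes, 48 h after chemical dosing of human HepaRG cells (highest concentration 100 uM, half-log steps, 0.5% DMSO vehicle). Gain or loss of signal fitted relative to DMSO.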

[10] = read-out: CFLAR gene, CFLAR (gene 8837); assay: LTEA_HepaRG_CFLAR: Life Technologies and Expression Analysis (LTEA) Assay for CFLAR gene using HepaRG (AID 2283455); conditions: mRNA level, 48 h; actives raise or lower the signal
Method in brief: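 Differentiated HepaRG cells in serum-free induction medium were exposed 48 h in duplicate to eight half-log concentrations up to 100 uM in 0.5% DMSO; mRNA measured by TaqMan qRT-PCR, normalized to ACTB, GAPDH, POLR2A; bidirectional fitting versus DMSO.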

[11] = read-out: Forkhead box O1 (FOXO1), FOXO1 (gene 2308); assay: LTEA_HepaRG_FOXO1: Life Technologies and Expression Analysis (LTEA) Assay for Forkhead box O1 (FOXO1) using HepaRG (AID 2283456); conditions: mRNA level, 48 h; actives raise or lower the signal
Method in brief: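 Differentiated HepaRG cells, in serum-free induction medium with 0.5% DMSO, exposed 48 h in duplicate to 8-point half-log series from 100 uM. FOXO1 mRNA measured by TaqMan qRT-PCR, normalized to ACTB, GAPDH, POLR2A; bidirectional fit versus DMSO.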

[12] = read-out: Forkhead box O3 (FOXO3), FOXO3 (gene 2309); assay: LTEA_HepaRG_FOXO3: Life Technologies and Expression Analysis (LTEA) Assay for Forkhead box O3 (FOXO3) using HepaRG (AID 2283459); conditions: mRNA level, 48 h; actives raise or lower the signal
Method in brief: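 Differentiated human HepaRG cells, 48 h post-plating, exposed in duplicate for 48 h in serum-free induction medium; 8-point half-log series from 100 uM in 0.5% DMSO. FOXO3 mRNA by TaqMan qRT-PCR, normalized to ACTB/GAPDH/POLR2A; bidirectional fit versus DMSO.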

[13] = read-out: ABC Transporter (ABCB1), ABCB1 (gene 5243); assay: LTEA_HepaRG_ABCB1: Life Technologies and Expression Analysis (LTEA) Assay for ABC Transporter (ABCB1) using HepaRG (AID 2283460); conditions: mRNA level, 48 h; actives raise or lower the signal
Method in brief: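 HepaRG cells exposed in duplicate for 48 h in serum-free induction medium to eight half-log concentrations up to 100 uM in 0.5% DMSO. ABCB1 mRNA quantified by qRT-PCR, normalised to ACTB, GAPDH and POLR2A; fitted bidirectionally versus DMSO.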

[14] = read-out: growth arrest and DNA damage 45 (GADD45B), GADD45B (gene 4616); assay: LTEA_HepaRG_GADD45B: Life Technologies and Expression Analysis (LTEA) Assay for growth arrest and DNA damage 45 (GADD45B) using HepaRG (AID 2283461); conditions: mRNA level, 48 h; actives raise or lower the signal
Method in brief: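 Transcript level quantified by Fluidigm TaqMan qRT-PCR with three housekeeping genes for normalization, analyzed for up- or down-regulation against 0.5% DMSO. HepaRG cultures dosed 48 h at eight half-log concentrations up to 100 uM, duplicates.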

[15] = read-out: ABC Transporter (ABCC3), ABCC3 (gene 8714); assay: LTEA_HepaRG_ABCC3: Life Technologies and Expression Analysis (LTEA) Assay for ABC Transporter (ABCC3) using HepaRG (AID 2283462); conditions: mRNA level, 48 h; actives raise or lower the signal
Method in brief: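 Transcript level by TaqMan qRT-PCR, normalised to three housekeeping genes, fitted in both directions relative to vehicle. Chemicals tested in duplicate at eight half-log concentrations up to 100 uM for 48 h on HepaRG cells (0.5% DMSO).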

[16] = read-out: ABC Transporter (ABCC2), ABCC2 (gene 1244); assay: LTEA_HepaRG_ABCC2: Life Technologies and Expression Analysis (LTEA) Assay for ABC Transporter (ABCC2) using HepaRG (AID 2283464); conditions: mRNA level, 48 h; actives raise or lower the signal
Method in brief: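 Endpoint is ABCC2 transcript level from qRT-PCR, normalized to three housekeeping genes and fitted bidirectionally relative to DMSO. Human HepaRG cells received test chemical for 48 h at up to 100 uM (8 points, half-log steps, 0.5% DMSO), duplicate wells.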

[17] = read-out: Broad substrate specificity ATP-binding cassette transporter ABCG2 (Homo sapiens) (UniProt Q9UNQ0); assay: LTEA_HepaRG_ABCG2: Life Technologies and Expression Analysis (LTEA) Assay for ABC Transporter (ABCG2) using HepaRG (AID 2283465); conditions: mRNA level, 48 h; actives raise or lower the signal
Method in brief: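 Differentiated HepaRG cells were exposed for 48 h in serum-free induction medium to 8 half-log concentrations, top 100 uM, in 0.5% DMSO. ABCG2 mRNA was measured by qRT-PCR, normalized to ACTB, GAPDH and POLR2A, with bidirectional fitting versus DMSO.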

[18] = read-out: growth arrest and DNA damage 45 (GADD45A), GADD45A (gene 1647); assay: LTEA_HepaRG_GADD45A: Life Technologies and Expression Analysis (LTEA) Assay for growth arrest and DNA damage 45 (GADD45A) using HepaRG (AID 2283458); conditions: mRNA level, 48 h; actives raise or lower the signal
Method in brief: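 Differentiated HepaRG cells were exposed in duplicate for 48 h in serum-free induction medium to 8-point half-log concentrations up to 100 uM in 0.5% DMSO. GADD45A mRNA was measured by TaqMan qRT-PCR, normalized to ACTB, GAPDH and POLR2A, with bidirectional fitting versus DMSO.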

[19] = read-out: ABC Transporter (ABCB11), ABCB11 (gene 8647); assay: LTEA_HepaRG_ABCB11: Life Technologies and Expression Analysis (LTEA) Assay for ABC Transporter (ABCB11) using HepaRG (AID 2283463); conditions: mRNA level, 48 h; actives raise or lower the signal
Method in brief: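 Differentiated human HepaRG cells in serum-free induction medium, dosed in duplicate for 48 h. Eight-point half-log series from 100 uM in 0.5% DMSO; ABCB11 mRNA by qRT-PCR, normalized to ACTB, GAPDH, POLR2A, fitted bidirectionally versus DMSO.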

[20] = CEETOX_H295R_TESTO: CeeTox H295R High-throughput Steroidogenesis Assay for Testosterone (TESTO) (AID 2283457); conditions: actives raise or lower the signal
Method in brief: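 Testosterone secreted into the medium over 48 h by H295R cells (maximum passage 10) was quantified by LC-MS/MS after MTBE extraction. Fitted in both directions against DMSO, with concentrations diluted until MTT viability was ≥70%.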

Measured: AC50

Chain of Fatty acid synthase (Homo sapiens) (P49327 whole entry, looked up): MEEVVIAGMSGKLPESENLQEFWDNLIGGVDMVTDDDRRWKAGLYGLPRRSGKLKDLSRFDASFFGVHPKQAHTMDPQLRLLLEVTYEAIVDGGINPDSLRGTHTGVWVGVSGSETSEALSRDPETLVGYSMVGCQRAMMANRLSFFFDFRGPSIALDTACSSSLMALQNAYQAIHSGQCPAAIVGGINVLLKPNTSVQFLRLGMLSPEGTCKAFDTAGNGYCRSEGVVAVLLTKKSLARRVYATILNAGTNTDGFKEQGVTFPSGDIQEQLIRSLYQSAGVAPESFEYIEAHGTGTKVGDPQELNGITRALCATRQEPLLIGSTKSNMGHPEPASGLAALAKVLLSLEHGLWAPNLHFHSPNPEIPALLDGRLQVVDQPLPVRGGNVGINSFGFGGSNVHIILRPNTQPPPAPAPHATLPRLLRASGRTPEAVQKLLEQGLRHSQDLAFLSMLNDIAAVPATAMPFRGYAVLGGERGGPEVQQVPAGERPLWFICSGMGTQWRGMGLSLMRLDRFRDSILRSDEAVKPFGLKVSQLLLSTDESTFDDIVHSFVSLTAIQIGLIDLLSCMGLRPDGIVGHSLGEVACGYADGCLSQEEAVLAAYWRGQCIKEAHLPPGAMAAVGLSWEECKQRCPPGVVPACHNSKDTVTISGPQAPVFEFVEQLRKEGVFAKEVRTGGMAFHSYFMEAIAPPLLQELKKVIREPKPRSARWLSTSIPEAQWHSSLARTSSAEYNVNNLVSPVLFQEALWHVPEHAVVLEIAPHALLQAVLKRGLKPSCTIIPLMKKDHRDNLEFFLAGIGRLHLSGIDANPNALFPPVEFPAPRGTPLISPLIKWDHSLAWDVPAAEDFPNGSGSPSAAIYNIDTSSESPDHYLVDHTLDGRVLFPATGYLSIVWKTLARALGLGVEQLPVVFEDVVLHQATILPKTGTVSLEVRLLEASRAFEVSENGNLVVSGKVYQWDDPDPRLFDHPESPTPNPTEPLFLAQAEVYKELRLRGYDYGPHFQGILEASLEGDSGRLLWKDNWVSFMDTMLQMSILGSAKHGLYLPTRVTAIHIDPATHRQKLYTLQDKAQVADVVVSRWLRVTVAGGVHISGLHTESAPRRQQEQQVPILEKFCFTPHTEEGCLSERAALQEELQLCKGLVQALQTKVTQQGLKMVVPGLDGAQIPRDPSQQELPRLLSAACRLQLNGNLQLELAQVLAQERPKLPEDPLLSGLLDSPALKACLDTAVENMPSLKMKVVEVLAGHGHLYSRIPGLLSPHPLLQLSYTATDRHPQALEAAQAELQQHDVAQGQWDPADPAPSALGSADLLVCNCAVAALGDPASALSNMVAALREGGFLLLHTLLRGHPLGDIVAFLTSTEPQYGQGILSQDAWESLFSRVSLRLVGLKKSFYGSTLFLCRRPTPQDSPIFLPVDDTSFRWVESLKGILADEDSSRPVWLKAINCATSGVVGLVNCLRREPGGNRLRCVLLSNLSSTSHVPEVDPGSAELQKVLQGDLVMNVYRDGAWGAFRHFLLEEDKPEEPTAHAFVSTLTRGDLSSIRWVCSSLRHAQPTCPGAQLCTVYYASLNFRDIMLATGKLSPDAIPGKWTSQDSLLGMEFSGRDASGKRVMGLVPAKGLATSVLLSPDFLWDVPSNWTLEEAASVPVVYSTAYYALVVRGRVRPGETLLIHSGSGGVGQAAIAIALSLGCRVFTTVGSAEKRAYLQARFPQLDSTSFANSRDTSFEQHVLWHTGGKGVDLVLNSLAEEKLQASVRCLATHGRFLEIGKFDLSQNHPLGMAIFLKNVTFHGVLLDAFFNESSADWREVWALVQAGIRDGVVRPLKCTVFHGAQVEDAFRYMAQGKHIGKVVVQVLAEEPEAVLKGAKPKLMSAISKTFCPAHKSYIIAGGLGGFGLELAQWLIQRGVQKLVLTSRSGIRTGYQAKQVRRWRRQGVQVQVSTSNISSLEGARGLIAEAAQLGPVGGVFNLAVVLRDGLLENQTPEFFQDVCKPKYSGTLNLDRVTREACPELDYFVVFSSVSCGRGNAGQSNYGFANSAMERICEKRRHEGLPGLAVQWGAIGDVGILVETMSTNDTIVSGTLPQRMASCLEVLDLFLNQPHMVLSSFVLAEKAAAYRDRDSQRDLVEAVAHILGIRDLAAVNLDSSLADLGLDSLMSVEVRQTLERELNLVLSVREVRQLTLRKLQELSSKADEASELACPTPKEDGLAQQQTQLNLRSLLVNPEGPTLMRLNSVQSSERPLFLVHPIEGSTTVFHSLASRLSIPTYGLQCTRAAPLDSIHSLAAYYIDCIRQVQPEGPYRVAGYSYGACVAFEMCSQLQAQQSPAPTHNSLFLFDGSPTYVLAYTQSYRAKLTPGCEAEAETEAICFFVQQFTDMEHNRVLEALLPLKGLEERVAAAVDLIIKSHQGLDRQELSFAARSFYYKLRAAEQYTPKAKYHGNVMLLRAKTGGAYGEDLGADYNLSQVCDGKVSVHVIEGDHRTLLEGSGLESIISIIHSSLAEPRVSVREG
Chain of Broad substrate specificity ATP-binding cassette transporter ABCG2 (Homo sapiens) (Q9UNQ0 whole entry, looked up): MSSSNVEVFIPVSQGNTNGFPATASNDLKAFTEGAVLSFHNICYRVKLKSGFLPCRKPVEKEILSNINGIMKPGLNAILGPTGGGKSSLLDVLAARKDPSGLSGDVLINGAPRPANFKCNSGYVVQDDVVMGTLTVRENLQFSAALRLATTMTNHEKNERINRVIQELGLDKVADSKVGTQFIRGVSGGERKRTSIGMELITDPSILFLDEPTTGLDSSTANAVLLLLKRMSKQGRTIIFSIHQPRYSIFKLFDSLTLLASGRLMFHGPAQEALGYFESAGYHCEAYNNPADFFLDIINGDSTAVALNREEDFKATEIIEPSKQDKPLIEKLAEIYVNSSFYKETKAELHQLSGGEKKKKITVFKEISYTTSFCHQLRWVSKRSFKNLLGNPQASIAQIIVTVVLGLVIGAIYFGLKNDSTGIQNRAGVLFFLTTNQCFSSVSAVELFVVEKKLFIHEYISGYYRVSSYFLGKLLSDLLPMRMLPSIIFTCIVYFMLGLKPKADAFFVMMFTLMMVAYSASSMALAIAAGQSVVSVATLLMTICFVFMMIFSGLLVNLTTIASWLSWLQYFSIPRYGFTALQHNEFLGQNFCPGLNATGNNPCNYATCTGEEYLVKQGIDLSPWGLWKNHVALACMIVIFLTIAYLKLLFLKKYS

[As]#[In]
not listed: [18] | [19] | [20]
inactive: all other assays above

N#CC(Br)(Br)C(N)=O
active: [1] 50 µM
not listed: [20]
inactive: all other assays above

Cc1cc(N=Nc2ccccc2C)ccc1N
inactive: [4] | [20] | [17]
active: [1] 2.5 µM | [2] 3.37 µM | [3] 2.9 µM | [5] 3.36 µM | [6] 39.2 µM | [7] 3.32 µM | [8] 4.86 µM | [9] 1.05 µM | [10] 2.75 µM | [11] 12.5 µM | [18] 3.52 µM | [12] 5.56 µM | [13] 5.45 µM | [14] 7.67 µM | [15] 13 µM | [19] 4.58 µM | [16] 3.17 µM

Nc1ccc(Cl)cc1N
active: [1] 1.89 µM | [2] 13.3 µM | [3] 37.9 µM | [5] 11.4 µM | [7] 18.7 µM | [8] 23.1 µM | [9] 1.81 µM | [10] 33.1 µM | [11] 29.4 µM | [18] 13.3 µM | [12] 21.5 µM | [13] 19.6 µM | [14] 13.3 µM | [15] 35.8 µM | [19] 19 µM | [16] 37.3 µM
inactive: [4] | [6] | [20] | [17]

CCC(C)c1ccc(O)cc1 (stereo unspecified)
not listed: [19] | [20]
inactive: all other assays above

Nc1ccc(Cc2ccc(N)cc2)cc1
active: [1] 3.84 µM | [9] 32.3 µM
not listed: [4] | [18] | [20]
inactive: all other assays above
